In the OligoGym collection:

Each sequence was assayed against C15orf54 (assay: pooled miR-30 sensor sort-seq; sequence = guide strand). Settings: shRNA.
Also: reference of the scale not given here.

In order of rising sensor-assay potency score (higher = more potent):
1. TTCCTTTACATTTATAACCATT  -1.28
2. TAGTATAATAAAGTTATGCTAC  -0.835
3. TATTTGAACATATAAGATGTTA  -0.68
4. TTATTTGAAAGGGACATCTGTT  -0.498
5. TTAAGCAATGAGCTCAATCTAG  -0.475
6. TTCTGTAGGCACTACATTCTGG  -0.0345
7. TTGAAAGGGACATCTGTTGGAT  0.0555
8. TTCAGTTTGTGACTTTTGCTGG  0.098
9. AACAACAACAAGAATATCCTGC  0.568
10. TTCACCTTCTTGAAGAACCTGC  0.924

These sequences were tested against C15orf58 in the same assay as above. Settings: shRNA.

In order of falling sensor-assay potency score (higher = more potent):
1. AACATTGAAAGCTTCACCGTCC  0.994
2. TGAAGTTGAACTGTACAGGGTC  0.667
3. ATTGAAAGCTTCACCGTCCTTT  0.575
4. TCTTGTTGAAGTTGAACTGTAC  0.172
5. TTGAAGTTGAACTGTACAGGGT  0.153
6. TCTTCTTGCAGCAGAGTCCCAG  -0.775
7. TGTCAGGCTGCTGAAGTCCTGG  -0.843
8. ATCTTGTTGAAGTTGAACTGTA  -0.903
9. TGCCTGTACGTCTTCTGCCTGG  -0.932
10. TTATCAAGGACTCCAAGTCAGG  -1.43
11. TTTGGGTCTGTAGCTCCCGTAG  -1.43

The sequences below were run against C16orf55 in the same assay as above. Settings: shRNA.

In order of falling sensor-assay potency score (higher = more potent):
1. TAGGCGTCTGCTGTACTGGGGT  0.489
2. TTACATCAGGTTTCTCTTCCAG  0.199
3. TCTCCTTAGATTTTGGAACTGA  -0.0429
4. TTAGATTTTGGAACTGAATAGG  -0.116
5. TTTGGAACTGAATAGGTGGATC  -0.304
6. TTTTGGAACTGAATAGGTGGAT  -0.336
7. TAGATTTTGGAACTGAATAGGT  -0.346
8. TTCTCCATCAACTTCTCCTTAG  -0.561
9. TTATAGGCGTCTGCTGTACTGG  -0.778
10. TTCCTGGGAATGCTTCTCCATC  -1.49
11. TTCTCTGCTGGTCACTCCCGCT  -1.51
12. TGGACTTTTGCTTTACATCAGG  -1.63

Each sequence was assayed against C17orf103 in the same assay as above. Settings: shRNA.

In order of rising sensor-assay potency score (higher = more potent):
1. ACGTACTTCTGGATGTACCAGC  -1.62
2. TACTTCTGGATGTACCAGCAGG  -1.01
3. TGTACCAGCAGGTGAGATGGGC  -0.507
4. TCATGACATCCGTTGAGCCGGA  -0.377
5. TCTCCTTGACGTACTTCTGGAT  -0.358
6. TAGGCATCTGGGACCTCGGTGT  -0.272
7. TCATAGAGCAGGACGGCCCGGT  -0.156
